# EBV LMP1 NFkB – EBV LMP1-driven NF-kappaB luciferase reporter inhibitors, primary screen, cell-based, luminescence, single point | LMP1-induced NF-kappaB luciferase reporter cells | inhibition, % at 12.5 µM | 350,000 compounds, 0.69% hits | AID 504558, 2011; in the data active = inhibition above about 41%;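 also: 0% = neutral control wells and 100% = reference inhibitor control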
# TWEAK Fn14 block – inhibitors of TWEAK-Fn14 signaling, primary screen, luciferase reporter cells, uHTS | inhibition, % at 10 µM | 360,000 compounds, 2% hits | AID 1159606, 2016 | TWEAK-stimulated Fn14 reporter cells, luciferase luminescence, 8 h; in the data active = inhibition above about 50%
# aDG glyco act – activators of alpha-DG glycosylation, primary screen, uHTS, Pro5-aDG cells, AlphaScreen; 360,000 compounds, 0.22% hits; alpha-DG glycosylation AlphaScreen (IIH6); 0% Pro5, 100% B10-LARGE cell signal; activation, % at 10 µM; AID 624168, 2012;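 active = activation of at least 8% versus controls, or a plate z-score of at least 8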;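 also: Pro5 are CHO cells carrying HIG-tagged alpha-DG that lacks glycosylation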
# TROY NFkB inh – inhibitors of TROY-driven NF-kB signaling, primary screen, Q293 LMP1-TROYcd cells, NF-kB luciferase, uHTS; Q293 LMP1-TROYcd NF-kB luciferase reporter, 4 h; inhibition, % at 10 µM; 360,000 compounds, 0.98% hits;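 active = compounds whose plate-normalised and pattern-corrected inhibition of the luciferase reporter signal at the single screening dose is 50% or more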
# HSP90 inh – HSP90 inhibitors, primary screen, cell lysate, luminescence; inhibition, % at 5.6 µM; 290,000 compounds, 0.91% hits; Rabbit reticulocyte lysate, luciferase refolding luminescence, 3 h; Heat shock protein HSP 90 (rabbit reticulocyte lysate; luciferase refolding);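 active = inhibition above the screen-wide mean plus 3 SD, computed separately per campaign, cut at about 16% in these data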;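 also: 0% = DMSO wells and 100% = 60 µM geldanamycin wells; inhibitors lower the luminescence because luciferase stays unfolded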
# LGR2 antag – inhibitors of bursicon-induced LGR2 CRE-luciferase signal, primary screen, cell-based, HEK293, CRE-luciferase reporter, bursicon stimulation; Drosophila bursicon receptor LGR2 (rickets); bursicon-stimulated, 4 h; inhibition, % at 9.99 µM; 380,000 compounds, 0.35% hits; AID 720647, 2013;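 active = drop in luminescence signal, shown as inhibition above about 50% in the replicate tests, limit read from the data, passing the limit was not always enough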;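 also: agonist challenge used bursicon conditioned medium at about half maximal strength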
# Numbers without * were called inactive; nt = no result shown. Shown are actives, neighbours in structure and some others; about 2.6% of the full set was active somewhere.
SMILES,EBV LMP1 NFkB,TWEAK Fn14 block,aDG glyco act,TROY NFkB inh,HSP90 inh,LGR2 antag
COCCCn1c(-c2ccc(S(=O)(=O)N3CCOCC3)cc2)csc1=Nc1ccccc1,28.0,71.0*,0.3,29.4,-3.2,8.9
COc1ccc(NC(=O)CSc2cc(C)nc3c(-c4ccccc4)cnn23)cc1,-1.4,21.8,-0.1,55.8*,1.2,nt
O=C(CN1C(=O)C(c2ccccc2)Oc2cccnc21)NCc1ccccc1F (stereo not drawn),56.7*,18.4,0.7,-11.4,-3.0,2.6
COc1ccc(CCn2c(N)c(C(=O)NCc3ccco3)c3nc4ccccc4nc32)cc1OC,-0.9,42.9,1.0,35.5,8.9,nt
C=CCN1CCc2cc(O)c(O)cc2C(c2ccccc2)C1 (stereo not drawn),77.3*,17.2,-0.1,10.6,nt,-18.4
O=C(C[C@H]1C[C@H]2c3cc(NS(=O)(=O)c4ccccc4)ccc3O[C@H]2[C@@H](CO)O1)N1CCOCC1,nt,nt,nt,nt,nt,1.0
COC(=O)C1=C(C)N(c2cc(C)cc(C)c2)/C(=C/c2ccco2)C1=O,0.7,31.4,-0.1,28.1,-3.7,-9.9
CO[C@@H]1CN(C)C(=O)c2cc(NS(=O)(=O)CC(F)(F)F)ccc2OC[C@H](C)N(C(=O)c2ccc3c(c2)OCO3)C[C@@H]1C,nt,nt,nt,nt,nt,12.0
CC1(C)CC(=O)C2=C(C1)NC1=C(C(=O)c3ccccc31)C2c1cccnc1 (stereo not drawn),2.8,3.4,0.0,14.9,0.1,-26.7
COCCNC(=O)C(=O)NCC1OCCN1C(=O)c1ccc(Cl)cc1 (stereo not drawn),79.8*,10.4,-0.1,-4.8,-0.3,nt
CO[C@@H]1CN(C)C(=O)c2ccc(NC(=O)c3ccc(-c4ccccc4)cc3)cc2OC[C@@H](C)NC[C@H]1C,nt,nt,nt,nt,nt,2.3
CCN(CC)c1ccc(C(=C2C=CC(=[N+](CC)CC)C=C2)c2ccccc2)cc1,95.0*,106.6*,-0.7,88.6*,nt,105.0*
COc1ccccc1-c1cn(CC[C@H]2CC[C@H](NC(=O)c3cnccn3)[C@@H](CO)O2)nn1,nt,nt,nt,nt,nt,33.2
O=C(Nc1ccccc1)c1ccc2c(c1)CCN2S(=O)(=O)c1ccccc1,-8.5,-0.8,0.2,-0.5,3.1,8.9
CCOc1cc(/C=C(\C#N)C(=O)Nc2cccc(C(=O)O)c2)cc(Br)c1OC(=O)c1ccc(OC)cc1,-2.1,9.7,0.1,62.4*,-0.7,-6.0
C[C@H](CO)N1C[C@H](C)[C@@H](CN(C)C(=O)Nc2ccc3c(c2)OCO3)OCc2ccccc2-c2ccccc2C1=O,nt,nt,nt,nt,nt,-3.5
O=C(CCl)N(Cc1cc(=O)[nH]c2ccccc12)c1ccccc1,19.9,81.5*,1.1,8.5,2.4,33.8
Cc1cc(C(=O)Nc2ccc3c(c2)C(=O)N(C)[C@@H]2CC[C@@H](CC(=O)N[C@H](C)c4ccccc4)O[C@H]2CO3)no1,nt,nt,nt,nt,nt,-12.2
CCOC(=O)CN1C(=O)S/C(=C\c2ccc(-c3cccc(C(=O)O)c3C)o2)C1=O,nt,-15.8,-0.1,-35.0,nt,-43.2
COC(=O)CCCC[C@@H]1SC[C@@H](NC(=O)OC)[C@@H]1NC(=O)OC,53.4*,6.3,0.2,-16.2,-2.9,nt
C[C@@H]1CN([C@@H](C)CO)C(=O)c2cc(NC(=O)Nc3ccccc3)ccc2O[C@@H]1CN(C)Cc1ccc(C(F)(F)F)cc1,nt,nt,nt,nt,nt,18.3
CNC(=O)C[C@H]1CC[C@@H]2[C@H](COc3ccc(NC(=O)c4cc(C)on4)cc3C(=O)N2C)O1,nt,nt,nt,nt,nt,-6.4
O=C(CCCN1C(=O)/C(=C/c2cccs2)SC1=S)NNC(=O)c1ccncc1,13.9,5.1,0.1,-24.9,1.9,8.8
COCC#Cc1cnc2c(c1)C(=O)N([C@H](C)CO)C[C@@H](C)[C@@H](CN(C)C(=O)C1CCCCC1)O2,nt,nt,nt,nt,nt,5.5
CCS(=O)(=O)c1ncc(Cl)c(C(=O)Nc2ccccc2OC)n1,-19.3,95.0*,-0.4,73.0*,-3.6,11.6
O=C(NNC(=S)Nc1cccc(C(F)(F)F)c1)c1ccccc1Cl,1.0,-1.6,-0.4,-19.7,-5.7,-7.3
COc1cc(/C=N/NC(=O)c2cccc(S(=O)(=O)N3CCOCC3)c2)cc(OC)c1O,65.4*,-6.0,0.2,1.2,1.9,-16.2
CC(=O)Nc1nc(-c2ccc3c(c2)CCN3S(C)(=O)=O)cs1,-30.3,4.6,-0.2,-18.1,-0.4,-41.1
C=C1C(=O)C=C2CN(C(=O)c3ccccc3)[C@@](Cc3ccc(F)cc3)(C(=O)OC)[C@@H]12,93.7*,104.8*,-0.6,80.9*,17.9*,nt
CC(=O)Nc1sc(N/N=C\c2ccccc2Cl)nc1-c1cccs1,-4.1,66.9*,0.0,15.7,-1.3,-6.5

# High-throughput results from PubChem BioAssay.
